Sampled rows, rich in hits. Any-hit rate of the full collection: about 1.4%.
S-ASM inh: blocks human secretory acid sphingomyelinase | placental ASM, HMU-PC fluorogenic substrate, 60 min | Potency, µM (top dose mostly 57.5 µM), for the others: at the highest dose activity change, negative = inhibition, actives largely listed as inhibitors | 0.006% of 340,000 active; further: potency means the concentration at half of the fitted maximal effect
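Steps: dispense placental human ASM, pin compound, wait 10 min at room temperature, add HMU-PC0 substrate at 9 uM final, incubate 60 min at 37 °C, add stop solution raising pH to 10, read fluorescence.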
12-LOX inh: blocks human arachidonate 12S-lipoxygenase | P18054 | AID 1671190 | 1.1% of 580,000 active | Potency, µM (doses to about 108 µM), inactives show at the top dose activity change, negative = inhibition, actives largely listed as inhibitors | purified 12hLO, xylenol orange hydroperoxide absorbance; further: potency means the concentration at half of the fitted maximal effect; on the % scale 0 is the no-effect control and ±100 the full control effect
Target sequence (P18054 whole entry, looked up): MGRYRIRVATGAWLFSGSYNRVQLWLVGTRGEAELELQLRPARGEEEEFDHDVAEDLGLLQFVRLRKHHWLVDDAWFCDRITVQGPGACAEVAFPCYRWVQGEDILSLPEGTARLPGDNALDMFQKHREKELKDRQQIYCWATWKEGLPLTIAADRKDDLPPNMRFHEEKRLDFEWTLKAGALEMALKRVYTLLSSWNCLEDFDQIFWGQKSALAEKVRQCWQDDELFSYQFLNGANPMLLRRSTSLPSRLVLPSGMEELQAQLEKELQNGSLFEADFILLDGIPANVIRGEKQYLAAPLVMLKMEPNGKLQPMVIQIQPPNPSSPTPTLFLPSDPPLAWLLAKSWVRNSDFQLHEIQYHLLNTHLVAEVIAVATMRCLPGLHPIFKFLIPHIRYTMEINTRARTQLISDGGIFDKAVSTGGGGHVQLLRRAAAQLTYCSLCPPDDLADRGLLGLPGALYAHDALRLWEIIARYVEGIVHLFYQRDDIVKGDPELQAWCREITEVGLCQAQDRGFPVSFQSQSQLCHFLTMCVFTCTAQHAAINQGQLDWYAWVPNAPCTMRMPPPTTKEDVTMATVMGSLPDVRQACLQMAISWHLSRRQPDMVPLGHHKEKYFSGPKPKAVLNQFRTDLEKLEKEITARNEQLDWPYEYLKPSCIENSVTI
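Hydroperoxide product was detected by ferrous iron/xylenol orange as the 573 to 405 nm absorbance ratio. Arachidonic acid at 40 uM (final) was turned over for 30 min at room temperature by 150 nM human 12hLO, pH 7.0 Hepes buffer, after 15 min compound preincubation.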
p53 reactivation: re-activators of mutant p53; H1299 p53-A138V BP100-luciferase reporter, luminescence, 24 h; 0.063% of 320,000 active; Potency, µM (top dose mostly 92.2 µM), for the others: at the top dose activity change, positive = activation, hits mostly activators; AID 504706; further: potency means the concentration at half of the fitted maximal effect; % of control where 0% means no effect; nearly all actives have a fitted effect of over 45% in size
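p53-null H1299 cells stably carrying temperature-sensitive p53-A138V and a BP100-luciferase reporter were pinned with compounds (4-point, 1:5 series) and held 24 hrs at 37 deg C. Luminescence was read 10 min after detection reagent.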
Mm-Cpn inhibitor: blocks the Methanococcus maripaludis chaperonin Mm-Cpn | purified Mm-Cpn ATPase, ADP Transcreener TR-FRET | Potency, µM (titrated, usually from 76.9 µM), for inactives: at the top dose activity, negative = inhibition, most hits filed as inhibitors | 0.031% of 330,000 active; further: potency means the concentration at half of the fitted maximal effect; on the % scale 0 is the no-effect control and ±100 the full control effect; nearly all actives have a fitted effect of over 80% in size
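Purified archaeal Mm-CPN (25nM final) preincubated 10 min at 37degC with compound, then 10uM ATP for 30 min at 37degC; ADP measured by HTRF Transcreener TR-FRET; buffer 30 mM TRIS pH 7.4, 100mM KCl, 5mM MgCl2, 1mM DTT.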
CCT modulator: modulators of cytosolic chaperonin (CCT/TRiC) activity | purified chaperonin ATPase assay, HTRF ADP detection, 30 min | activity change, % (no concentration beside the values), hits read low | 0.3% of 360,000 active; in the data active means activity change below about -30%; further: on the % scale 0 is the no-effect control and ±100 the full control effect
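ATPase activity: ADP formed was measured by HTRF Transcreener (665/615 nm ratio) after 30 min at 37 deg C with 10 uM ATP. Compounds screened at one 76 uM concentration against 40 or 20 nM TRiC in Tris pH 7.4/KCl/MgCl2/DTT buffer.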
PINK1 expr mod: changes PINK1 expression; PINK1 immunofluorescence, high-content cytometry, 24 h; Potency, µM (highest dose often 76.6 µM), for the others: at the top dose activation (PINK1 increase), usual class: activators; 0.2% of 410,000 active; AID 624263; active means well fitted activation curve with a large enough effect; inconclusive means small, poorly fitted or top-dose-only effect; cell line not stated here; further: potency means the concentration at half of the fitted maximal effect; % of control where 0% means no effect; nearly all actives have a fitted effect of over 65% in size
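Measures PINK1 amount and localization on or inside mitochondria by immunofluorescence. Stable cells get compounds at 5 concentrations for 24 hours before fixation and staining; CCCP controls included.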
An asterisk follows results filed as active; ? = inconclusive; . = not tested or not shown; ! = not active in a repeat; [ ] = another dose, or the depositor's remark. Unless noted, the call rests on the fitted dose curve; in most records, active means well fitted curve in the direction sought with a large enough effect; inconclusive means small, poorly fitted or top-dose-only effect, or another doubt; inactive means no such curve, though single readings can be large; an effect the other way counts as inactive or inconclusive.

SMILES	S-ASM inh	12-LOX inh	p53 reactivation	Mm-Cpn inhibitor	CCT modulator	PINK1 expr mod
FC(F)(F)c1ccc(=S)[nH]c1	.	5µM*	.	.	.	.
Cc1ccc(CNc2nc3ccc(C)cc3n3cnnc23)cc1	-4%	0%	3%	0%	1	5%
COc1ccccc1NC(=O)CSc1nnc(-n2nc(C)cc2C)n1N	.	-2%	.	.	.	.
CC[C@@H](NC(=O)[C@@H](Cc1ccccc1)NC(=O)CC[C@H]1O[C@@H](n2ccc(=O)[nH]c2=O)[C@H](O)[C@@H]1O)c1ccccc1	.	32µM*	.	.	-2	-1%
CCN1C(=O)C(NC(=O)C(=O)NCc2ccco2)c2ccccc21 (centres undefined)	.	0%	.	.	.	.
CC(=O)C1=C(C)N(Cc2ccc(Cl)cc2)C(=S)NC1c1cccc(Br)c1 (centres undefined)	.	40µM*	.	.	.	.
Cc1ccc(-c2cc(=O)c3cc(F)ccc3[nH]2)cc1	-1%	-2%	?	0%	0	6%
OC(c1ccccc1)(c1ccccc1)C1CCN(CCCOc2ccc(-c3ccc(F)cc3F)cc2)CC1	.	40µM*	.	.	.	.
CC(=O)C1=C(O)C(=O)N(c2ccccn2)C1c1ccccc1[N+](=O)[O-] (centres undefined)	1%	14µM*	9%	0%	1	5%
C[S+](=O)([O-])c1ccc(-c2nc(C(=O)NCc3ccc(F)cc3)n3ccccc23)cc1	.	8%[6.33 µM]	.	.	.	.
CCOc1ccc2nc(NC(=O)c3ccccc3)sc2c1	.	-11%	.	.	.	2%
NC(=O)Cn1c(O)c(N=NC(=O)CNC(=O)/C=C/c2ccccc2)c2ccccc21	-1%	-4%	-3%	1%	-73*	2%
O=C1OC2(c3ccccc31)c1cc(I)c(O)c(I)c1Oc1c2cc(I)c(O)c1I	.	1.6µM*	-6%	32µM*	.	.
Cc1cccc(Nc2nc(-c3ccc4c(c3)CCN4S(C)(=O)=O)cs2)c1	.	35µM*	.	.	.	.
O=C1Nc2ccccc2/C1=C\C(=O)c1ccccc1	-7%	?	-11%	-2%	0	-4%
CCc1cccc(NC(=O)COC(=O)c2ccc(C3Nc4ccccc4S(=O)(=O)N3)cc2)c1 (centres undefined)	.	-13%	.	.	.	.
COc1ccc(-c2cc(C(=O)NCC(=O)NC(C)C)c3ccccc3n2)cc1	.	-15%	.	.	.	.
CCOc1ccc(NC(=S)Nc2ccc(OCC)cc2)cc1	-6%	?	4%	-1%	0	2%
COc1ccccc1COC(=O)N/C=C/c1ccco1	-3%	50µM*	3%	4%	-1	0%
CC(C)COc1ccc(C(=O)OCC[N+]2(C)CCOCC2)cc1	.	5.6µM*	.	.	.	.
O=C(O)c1cccc(NC(=S)NC(=O)C(c2ccccc2)c2ccccc2)c1	-4%	28µM*	7%	0%	2	0%
CCS(=O)(=O)N(Cc1ccc(C)cc1)c1c(C)n(C)n(-c2ccccc2)c1=O	.	7%	.	.	.	.
CN(C)c1ccc(-c2[nH][nH]c(=O)c2NC(=O)c2ccccn2)cc1	.	-28%	.	.	-36*	12%
Cc1ccc(C(=O)N/N=C(/CC(=O)c2cccs2)C(F)(F)F)cc1	-8%	-22%	5%	0%	-1	45µM*
O=C(NCCc1ccccc1)C1CCCN(c2ccc3nnc(C(F)(F)F)n3n2)C1 (centres undefined)	.	-22%	.	.	.	.
SMILES	S-ASM inh	12-LOX inh	p53 reactivation	Mm-Cpn inhibitor	CCT modulator	PINK1 expr mod
Oc1ccc(-c2csc(Nc3ncccn3)n2)cc1O	1%	40µM*	13%	-1%	-3	1%
Cc1ccc(S(=O)(=O)n2cc(-c3ccccc3)c3ccccc32)cc1	12%	4%	23%	1%	-31*	14%
CN1CCN(C(c2ccc(Cl)cc2)c2cc(Cl)c3cccnc3c2O)CC1 (centres undefined)	-1%	10µM*	?	0%	-2	2%
O=C(O)c1ccc(CSc2nnnn2-c2ccc(F)cc2)cc1	3%	-12%	1%	2%	0	0%
Cc1nn(CC(=O)N2CCC(C)CC2)c(=O)c2cccn12	-2%	-9%	3%	0%	-55*	-1%
NC(=O)CSc1oc(-c2ccco2)nc1S(=O)(=O)c1ccc(Cl)cc1	1%	28µM*	-9%	-4%	1	-1%
Cc1ccc(Cc2c(-c3ccc(C)cc3)nc3ccc(Cl)cn23)cc1	.	?	.	.	-17	19%
O=C(NC1CC1)C(NCc1ccc(C(F)(F)F)cc1)c1ccccc1 (centres undefined)	.	23%	.	.	.	.
Cn1c(=O)[nH]c(=O)c2c1nc(N1CCCC1)n2CC(O)COc1ccc(Cl)cc1 (centres undefined)	.	2%	.	.	.	.
O=C(OCc1noc(-c2ccco2)n1)c1cncc(Br)c1	.	7%	.	.	.	.
N#C/C(=N/Nc1ccc(OC(F)(F)F)cc1)C(N)=S	-10%	?	22%	-10%	-3	14µM*
Cc1cccc(NC(=O)CSc2ncc3c(n2)-c2cc(C)ccc2N(C)S3(=O)=O)c1	.	-26%	.	.	.	.
O=C(Nc1ccc2ncccc2c1)c1ccccc1Cl	-4%	45µM*	6%	4%	1	1%
CCOC(=O)C1=C(O)/C(=C\c2cc(C)n(-c3ccccc3F)c2C)N=C1C	47%	?	8%	-4%	0	3%
CCNc1ccc(Br)cc(C(=O)/C=C/c2ccc3c(c2)OCO3)c1=O	-13%	3.2µM*	-8%	-1%	-1	0%
COc1ccc(S(=O)(=O)Nc2ccccc2C(=O)Nc2nc(-c3ccc(F)cc3)cs2)cc1OC	168%	-18%	7%	-14%	-2	?
CCCc1nc2c(C)cc(Br)cn2c1Cc1ccsc1	.	?	.	.	0	2%
O=C(O)c1cccc(S(=O)(=O)NNc2ccccc2C(F)(F)F)c1	5%	16µM*	-1%	-1%	-1	8%
FC(F)(F)c1ccccc1NC(=S)N1CCN(c2ccccn2)CC1	0%	0%	5%	-1%	0	0%
COc1ccc(C(=O)NC(=O)COC(=O)CCS(=O)(=O)c2ccc(C)cc2)cc1	2%	14%	-1%	3%	-1	2%
CCOC(=O)C1=C(O)/C(=C\c2cc(C)n(-c3ccc(F)cc3)c2C)N=C1C	26%	35µM*	2%	-8%	-1	3%
CCOc1ccc(C(c2c(C)[nH]n(-c3ccccc3)c2=O)c2c(C)[nH]n(-c3ccccc3)c2=O)cc1OC	.	50µM*	.	.	.	1%
COc1ccc(C2C(C#N)=C(N)Oc3cc(O)ccc32)cc1Cl (centres undefined)	0%	32µM*	.	-2%	-1	4%
O=C(Nc1ccccc1)c1ccc(OCc2ccccc2)cc1	.	-21%	.	.	.	.
Cc1nc2nc(SCC(=O)c3ccc4ccccc4c3)[nH]c2cc1Br	.	2%	.	.	.	.

From PubChem
